MBNL1-CUG inh = qHTS Assay for Inhibitors of MBNL1-poly(CUG) RNA binding; Muscleblind-like protein 1 (Homo sapiens), Q9NR56; TR-FRET MBNL1-His/biotin-(CUG)12 binding, 665/545 ratio; Potency, µM (doses to about 57.5 µM), inactives show at the top dose activity change, negative = inhibition, usual class: inhibitors; 280,000 compounds, 0.036% hits; AID 2675, 2010; active = well fitted inhibition curve with a large enough effect in the signal ratio, with a control signal flat, not every such curve was filed as active; inconclusive = small, poorly fitted or top-dose-only effect, or effect the other way, or a change in a side signal; inactive = no such curve, though single readings can be large or run the other way; the % refers to the signal ratio; note: potency is the fitted concentration of half-maximal effect; % is set by controls: 0 for no effect and ±100 for the full control effect
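Inhibition of protein-RNA binding appears as loss of TR-FRET between terbium anti-His antibody on MBNL1-His and streptavidin-XL665 on biotin-(CUG)12. Activity is normalized to buffer-only and uninhibited-complex controls.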
Rango dissoc inh = qHTS Assay for Inhibitors of RanGTP induced Rango (Ran-regulated importin-beta cargo) - Importin beta complex dissociation. 340,000 compounds, 0.071% hits. Potency, µM (highest dose often 46.1 µM), for inactives: at the top dose activity change, negative = inhibition. Biochemical FRET Rango-importin beta, RanGTP-induced dissociation. AID 540253, 2011; note: potency is the fitted concentration of half-maximal effect; % of control where 0% means no effect; nearly all actives have a fitted effect of over 45% in size
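Recombinant Rango FRET biosensor (EYFP–snurportin 1 IBB–cerulean CFP10) at 0.1 uM premixed with 0.25 uM importin beta in PBS, 1 mM DTT, 0.02% Tween-20, 0.1% BSA. Compound added 5 min; RanGTP-RCC1 (0.6 uM Ran, 2 mM GTP, 0.2 uM RCC1) then triggers release, read at 45 min.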
CBFb-RUNX1 inh = qHTS Assay for Compounds Blocking the Interaction Between CBF-beta and RUNX1 for the Treatment of Acute Myeloid Leukemia; Runt-related transcription factor 1 (Homo sapiens) + Core-binding factor subunit beta …; AlphaScreen CBFb-His/RUNX1-biotin binding, biochemical; Potency, µM (top dose mostly 59.8 µM), inactives show at the top dose activity, negative = inhibition, usual class: inhibitors; 230,000 tested, under 10 active; active = well fitted curve in the direction sought with a large enough effect; inconclusive = small, poorly fitted or top-dose-only effect, or effect the other way, or another doubt; inactive = no such curve, though single readings can be large or run the other way; note: % of control where 0% means no effect
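CBF-beta (His) and RUNX1 (biotin), 30 nM each; 20 min preassociation; + compound, 15 min; + beads 50 ng each (Ni, streptavidin), 90 min; RT; AlphaScreen read.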
Rango-impB inh = qHTS Assay for Inhibitors of Rango (Ran-regulated importin-beta cargo) - Importin beta complex formation. Potency, µM (doses to about 92.2 µM), for the others: at the highest dose inhibition of complex formation. Rango CFP/YFP FRET sensor + importin beta, 45 min. 340,000 compounds, 0.031% hits. AID 540263, 2011;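 note: potency is the fitted concentration of half-maximal effect; 0% = DMSO wells and 100% = buffer wells lacking importin beta; nearly all actives have a fitted effect of over 15% in size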
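FRET biosensor (snurportin 1 IBB flanked by EYFP and cerulean), 50 nM, with compound 5 min, then 0.125 microM importin beta in PBS, 1 mM DTT, 0.02% Tween-20, 0.1% BSA. CFP/YFP ratio read after 45 min at room temperature; pre-read flags interference.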
ClpP mod = qHTS Assay for Activators of ClpP; purified B. subtilis ClpP, FRET peptide cleavage, 20 min; 340,000 compounds, 1.9% hits; Potency, µM (series often up to 57.5 µM), for the others: top-dose activity change, negative = active; AID 651965, 2013; active = well fitted falling curve with a large enough effect; inconclusive = small, poorly fitted or top-dose-only effect; inactive = no such curve, though single readings can be large or run the other way; note: potency is the fitted concentration of half-maximal effect; the source files actives as falling curves though it sought activators and does not explain the sign; nearly all actives have a fitted effect of over 65% in size
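Buffer: 100 mM Tris/HCl pH8, 100 mM KCl, 0.05% low protease BSA, 2.5% glycerol, 0.01% Tween-20. ClpP 10 microg/mL final; 20 min RT; delta FRET normalized to ADEP and DMSO controls.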
An asterisk follows results filed as active; ? = inconclusive; · = no result given; [ ] = remark or other dose. The full list was thinned out, with hits kept by preference. Unless noted, calls come from the whole dose curve.

SMILES	MBNL1-CUG inh	Rango dissoc inh	CBFb-RUNX1 inh	Rango-impB inh	ClpP mod
Nc1c(Br)cc(/C=C/c2ccnc3ccccc23)cc1Br	·	·	·	·	-3.5%
CCN(CC)C(=O)Cn1cc(S(=O)(=O)CC(=O)Nc2ccc(F)cc2F)c2ccccc21	2.7%	-9.7%	·	0.6%	-4.8%
O=C(CSc1nc2nc(-c3cccs3)cc(C(F)(F)F)c2c(=O)[nH]1)NCc1ccco1	?	13.0%	-2.8%	-2.3%	8.91µM*
CCOc1ccc2nc(N/C(N)=N/C(=S)Nc3ccc(C)c(C)c3)nc(C)c2c1	-1.6%	-3.2%	-4.1%	0.3%	25.1µM*
Cc1ccc(C(=O)NNC(=O)Cn2ccc(C(F)(F)F)n2)o1	·	5.2%	·	1.1%	25.1µM*
COC(=O)c1cc2occc2n1Cc1nc(-c2ccccc2)oc1C	·	·	·	·	-1.1%
CCOc1ccc(CCNC(=O)c2cc3cccc4c3n2CCS4)cc1	·	·	·	·	22.4µM*
CCCCCC(=O)Nc1cccc(S(=O)(=O)NC2=NCCC2)c1	·	1.8%	·	2.8%	35.5µM*
COc1ccc(N2C(=O)CCC(C(=O)N3CCCCC3)C2c2ccc(F)cc2)cc1 (stereo unspecified)	-2.1%	-3.5%	2.8%	-0.3%	12.6µM*
CC(=O)NC(CCS(C)(=O)=O)C(=O)Nc1cccc2ccccc12 (stereo unspecified)	?	-2.3%	11.8%	-1.1%	-1.3%
COc1ccc(Cn2ccc3nc(C)c(C(=O)Nc4ccc(OC(F)(F)F)cc4)cc3c2=O)cc1	·	·	·	·	25.1µM*
CCc1nn2c(=O)cc(COC(=O)c3cccc(NC(=O)CCc4ccccc4)c3)nc2s1	·	·	·	·	31.6µM*
COc1ccc(-n2nc3ccc(N)cc3n2)cc1	·	·	·	·	4.1%
COc1ccc(-c2nc3cc(NC(=O)Cc4ccc(Cl)cc4)ccc3o2)cc1OC	·	·	·	·	4.8%
Cc1ccc(NCc2nnc3n2CCCCC3)cc1Cl	·	·	·	·	-1.8%
CCOc1ccc(NC(=O)N2CCOc3ccccc32)cc1	·	·	·	·	2.3%
CCOc1ccc(CCNC(=O)CCn2c(=O)c3cccn3c3cccnc32)cc1	·	·	·	·	-25.8%
COC(=O)C1=CN(CC2CCCO2)C=C(C(=O)OC)C1c1cc(OC)c(OC)c(OC)c1 (stereo unspecified)	25.5%	?	7.2%	?	25.1µM*
COc1nc(-c2cccs2)cc(-c2ccc(C)cc2)c1C#N	1.4%	-23.7%	9.9%	-1.2%	3.98µM*
COC(=O)c1nc2n(n1)C(c1cc(OC)ccc1OC)C(C(=O)Nc1ccc(C)cc1C)=C(C)N2 (stereo unspecified)	·	·	·	·	-3.5%
COc1ccccc1-c1nc(C(N)=O)c2[nH]c(=O)n(-c3cccc(C)c3)c2n1	-8.5%	-5.0%	-4.6%	-5.0%	20µM*
COC(=O)C1CSC(C)(C)C(=O)N1 (stereo unspecified)	-4.5%	-1.6%	19.2%	3.6%	1.9%
CCNC(=O)C(=O)Nc1ccc2c(c1)N(S(=O)(=O)c1cccs1)CCC2	·	4.0%	·	0.2%	1.0%
CCOC(=O)N1CCN(CC(=O)Nc2c(C(=O)OC)[nH]c3cc(C)ccc23)CC1	18.5%	10.5%	0.7%	4.7%	?
COc1ccc(NC(=O)c2sc3nc4c(cc3c2N)CCCCCC4)cc1	·	·	·	·	3.8%
COC(=O)CN(c1ccccn1)S(=O)(=O)c1ccccc1	-7.4%	-15.0%	-1.5%	-1.3%	11.2µM*

Assay outcomes from PubChem BioAssay.
